Screening results (PubChem BioAssay)
In the library only some 5.2% were active in any assay of this set; here they are far more common.
PfM18AAP inh – PfM18AAP inhibitors, malaria aminopeptidase, primary screen, biochemical, QFRET, recombinant enzyme; H-Glu-NHMec fluorogenic cleavage; inhibition, % at 7.35 µM; 290,000 tested, 1.2% active; M18 aspartyl aminopeptidase (Plasmodium falciparum 3D7);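 active = inhibition above the campaign mean inhibition over all tested compounds plus 3 SD, cut at about 28% in these data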
CR mimetic SO – reduction of superoxide in aged yeast, primary screen, HTS; AID 2690, 2010; superoxide response (% of plate mean), % at 10 µM; 330,000 tested, 0.18% active; S. cerevisiae aged cells, superoxide DHE fluorescence; active compounds read low;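 active = superoxide response under a set limit, about three screen SD below normal, cut at about 65% in these data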;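 note: yeast aged for seven days with compound at 30 °C before DHE staining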
APOBEC3G inh – APOBEC3G DNA deaminase inhibitors, primary screen, biochemical, fluorescence, single-stranded DNA substrate, uHTS. recombinant A3G, ssDNA deamination FAM/TAMRA fluorescence. inhibition, % at 20 µM. AID 493012, 2011. 330,000 tested, 0.28% active;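 active = inhibition of at least 40% at 20 µM, with no more than 30% in the related APOBEC3A deaminase screen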
Target sequence (Q9HC16 whole entry, looked up): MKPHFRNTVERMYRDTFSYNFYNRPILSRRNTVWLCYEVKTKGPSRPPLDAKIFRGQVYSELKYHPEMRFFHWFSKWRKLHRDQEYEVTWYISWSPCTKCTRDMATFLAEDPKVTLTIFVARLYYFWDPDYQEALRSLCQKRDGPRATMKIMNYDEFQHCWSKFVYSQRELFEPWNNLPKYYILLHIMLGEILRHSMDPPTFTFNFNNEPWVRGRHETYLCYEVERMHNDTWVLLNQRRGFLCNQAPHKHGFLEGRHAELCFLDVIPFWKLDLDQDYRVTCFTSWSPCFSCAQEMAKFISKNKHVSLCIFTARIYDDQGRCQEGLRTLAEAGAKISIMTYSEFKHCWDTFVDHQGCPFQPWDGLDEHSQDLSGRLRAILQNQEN
ALR H2O2 inh – inhibitors of human ALR sulfhydryl oxidase, primary screen, biochemical, H2O2 detection, HRP-luminol luminescence, single point; FAD-linked sulfhydryl oxidase ALR (Homo sapiens), P55789; 290,000 tested, 3.8% active; AID 485317, 2010; inhibition, % (no concentration beside the values); purified ALR, DTT oxidation;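 active = mean replicate inhibition above about 79%, with every replicate also reaching it, limit read from the data; inconclusive = only one of the two criteria met; inactive = mean below limit and not every replicate reaching it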
Target sequence (P55789 whole entry, looked up): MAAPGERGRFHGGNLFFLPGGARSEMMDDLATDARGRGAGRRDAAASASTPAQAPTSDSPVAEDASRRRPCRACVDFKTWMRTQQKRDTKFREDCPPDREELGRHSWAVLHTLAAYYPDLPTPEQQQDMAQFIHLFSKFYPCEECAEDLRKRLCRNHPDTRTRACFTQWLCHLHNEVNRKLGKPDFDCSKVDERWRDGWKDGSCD
CendR NRP1 mod – modulators of CendR peptide binding to NRP-1, primary screen, biochemical, fluorescence polarization, uHTS. Neuropilin-1 (Homo sapiens), O14786. FAM-RPARPAR peptide binding to NRP-1. inhibition, % at 25 µM. 360,000 tested, 0.85% active;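 active = inhibition or corrected inhibition above about 18%, plus a signal ratio from 0.5 to 1.5, limit read from the data, passing the limit was not always enough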
A3A deaminase – APOBEC3A ssDNA deaminase inhibitors, primary screen, selectivity assay for APOBEC3G inhibitor project, biochemical, FAM/TAMRA oligo cleavage fluorescence; inhibition, % at 20 µM; recombinant A3A, FAM/TAMRA ssDNA deamination fluorescence; AID 493011, 2011; 330,000 tested, 0.41% active;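 active = at least 40% inhibition at 20 µM here, with at most 30% in a related deaminase screen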
Large screens that a line does not name were inactive.

O=C(CCS(=O)(=O)c1ccc(Br)cc1)N1CCN(c2ccccc2)CC1	ALR H2O2 inh 99
S=c1[nH]nc(Cc2ccccc2)n1-c1ccc(Cl)cc1	none
COc1cccc(C(=O)NC(=S)Nc2ccccc2N2CCCC2)c1	none
COc1ccc(CC(=O)NNC(=S)Nc2ccccc2)cc1Cl	none
COCCCn1c(SCC(=O)c2ccccc2)nc2ccccc2c1=O	none
CCOc1cc(-c2cc(-c3ccc(C)o3)nc(N)c2C#N)ccc1O	ALR H2O2 inh 80
CCN(CC)c1ccc(C(=O)Nc2cccc(F)c2)cc1	none
N#Cc1c(NC(=O)C(=O)NCCCN2CCOCC2)sc2c1CCCC2	ALR H2O2 inh 96.3
O=C1C2CCCCC2C(=O)N1Cc1ccccc1 (stereo not drawn)	none
Cc1cc(Cl)ccc1OCCCC(N)=O	none (no result: ALR H2O2 inh)
CCN(CC)c1nc(C#N)cc(-c2ccc(OC)cc2)n1	CendR NRP1 mod 24
CCN(CC)C(=O)c1cccc2nc3ccccc3nc12	none
CCCOc1ccc(C(C)=O)cc1CSCCC#N	none
CC(C)(C)NC(=O)NC(=O)COC(=O)CNC(=O)c1cc(Cl)cc([N+](=O)[O-])c1	none
COc1cccc(-n2cnc3cccc(N)c32)c1	ALR H2O2 inh 87
CCN(Cc1nc2ccccc2n1C)c1ccccc1	ALR H2O2 inh 99
O=C(CSc1nc(O)cc(=O)[nH]1)N1c2ccccc2Sc2ccccc21	ALR H2O2 inh 99
CCc1cc2cc3c(cc2nc1SCC(=O)Nc1nccs1)OCO3	none
COc1ccccc1NS(=O)(=O)c1cc(NC(=O)c2ccc(NC(C)=O)cc2)ccc1N1CCOCC1	none (no result: PfM18AAP inh, CR mimetic SO, APOBEC3G inh, ALR H2O2 inh, A3A deaminase)
O=C(NO)c1ccc(OC(F)F)cc1	ALR H2O2 inh 99
CCOC(=O)C1C(=O)CC(C)(O)C(C(=O)OCC)C1c1ccc2c(c1)OCO2 (stereo not drawn)	none
Cc1cccc(Oc2sc(C(=O)c3ccccc3)c(N)c2C#N)c1	CendR NRP1 mod 31 (no result: ALR H2O2 inh)
O=C(Nc1scc(-c2ccc(F)cc2)c1C(=O)O)c1ccco1	ALR H2O2 inh 88
Cc1ccc2[nH]c(C(=O)O)c(NC(=O)CN3CCN(c4cccc(C)c4C)CC3)c2c1	ALR H2O2 inh 94
O=C(/C=C/c1cccc(Br)c1)OCC(=O)N1CCN(c2ccccc2)CC1	CendR NRP1 mod 27 (no result: PfM18AAP inh)
CCOc1ccc(-c2csc(NC(=O)CSC3=NC(=O)CN3C(C)=O)n2)c2ccccc12	ALR H2O2 inh 98.6
Nc1ccc2c(c1)Nc1ccccc1CC2	ALR H2O2 inh 99
CCc1ccccc1NC1=NCC(=O)N1Cc1ccc2c(c1)OCO2	none
Fc1cc(Cl)ccc1Nc1nc(NCc2ccccc2)nc2ccsc12	CendR NRP1 mod 26.1 (no result: PfM18AAP inh, CR mimetic SO, APOBEC3G inh, ALR H2O2 inh, A3A deaminase)
Nc1cccc(C(=O)Nc2ccco2)c1	ALR H2O2 inh 98
Cc1ccc(NC(=O)c2cccc(S(C)(=O)=O)c2)cc1	none (no result: ALR H2O2 inh)
COc1cnn(-c2ccc(C)cc2)c(=O)c1Cl	none
O=C(c1cccs1)N1CC=C(c2ccccc2)CC1	CendR NRP1 mod 17.4 (no result: PfM18AAP inh)
O=c1n(Cc2ccccc2Cl)nc2n1-c1ccccc1SC2	none
CC(=O)N1CCN(c2ccc(NCc3ccc(-c4cccc(Cl)c4)o3)cc2)CC1	ALR H2O2 inh 85 (no result: PfM18AAP inh)
CCOC(=O)c1c(NC(=O)CSc2nnc(CNc3ccc(F)cc3)o2)sc(C)c1C	none
Cc1cc(C(=O)CN2C(=O)C(=O)N(Cc3ccccc3)C2=O)c(C)n1-c1ccc2c(c1)OCCO2	none
CCOc1ccc(NCc2cccn2-c2nnc(N3CCC(C(=O)NCCCN4CCCCC4)CC3)s2)cc1	ALR H2O2 inh 99
CCN(CCNC(=O)Cn1cc2c(n1)CCCC2)c1ccccc1	ALR H2O2 inh 99
COc1ccccc1C(=O)NCCN1CCN(c2ccccc2)CC1	ALR H2O2 inh 97
COCOc1cccc(CN2CCC2(C)C(=O)Nc2ccc(C)c(O)c2)c1 (stereo not drawn)	none (no result: PfM18AAP inh, CR mimetic SO, APOBEC3G inh, ALR H2O2 inh, A3A deaminase)
O=C(N/N=C/c1c(O)ccc2ccccc12)c1cccc(C(F)(F)F)c1	none
CCOc1cc(/C=C2/N=C(C)C(C(=O)OC)=C2O)ccc1O	ALR H2O2 inh 99
COc1ccc(NS(=O)(=O)c2ccc(N3CCCC3)c(N)c2)cc1	ALR H2O2 inh 92
C/C(=N\O)c1ccc2c3ccccc3n(C)c2c1	none
Cc1ccccc1NC(=S)N(CCN1CCCCCC1)Cc1cccs1	none
CCOC(=O)C1=CCN(S(=O)(=O)c2ccccc2Br)C1c1ccccc1 (stereo not drawn)	CendR NRP1 mod 25 (no result: PfM18AAP inh, CR mimetic SO, APOBEC3G inh, ALR H2O2 inh, A3A deaminase)
O=C(N/N=C/c1ccc(O)cc1)c1csc2c1CCCC2	ALR H2O2 inh 99
O=C(CSCc1ccccc1)Nc1ccc(S(=O)(=O)N2CCOCC2)cc1	CendR NRP1 mod 27
CCOC(=O)C(CC)(CCC(=O)O)c1csc(Nc2ccc(C)cc2)n1 (stereo not drawn)	ALR H2O2 inh 99
Cc1cccc(NC(=S)NNC(=O)c2nn(C)cc2Cl)c1	ALR H2O2 inh 89
CCOC(=O)C(=O)Nc1ccccc1C(N)=O	none
CCN1C=C(Cc2ccccc2C)C2=C(C1)C(c1ccccc1C)C(C#N)=C(N)O2 (stereo not drawn)	none
Clc1ccc(-c2nnc(NC3=NCCCCC3)o2)cc1	none
CCOc1ncccc1C(=O)N1CCN(C(=O)c2ccccc2)CC1	none (no result: ALR H2O2 inh)
O=C(CCN1CCCCCC1)c1ccccc1	ALR H2O2 inh 91
CCC(CO)Nc1ncnc2c1cnn2-c1ccc(OC)cc1 (stereo not drawn)	none
COc1ccc(COc2cccnc2N)cc1	none
COc1ccc(/C(C)=N\O)cc1OC	none
CCOC(=O)c1cc(C#N)c(SCC(=O)OC)[nH]c1=O	ALR H2O2 inh 99
Cc1nc2ccc(S(=O)(=O)N(C)CC(=O)NCc3ccc4c(c3)OCO4)cc2s1	none (no result: ALR H2O2 inh)
Cc1ccc(-c2nc(Nc3cccc(C)c3)sc2CC(=O)O)cc1	ALR H2O2 inh 98
COc1ccc(/C=C2\SC(=S)N(CCC(=O)NC3CCCC3)C2=O)cc1OC	CendR NRP1 mod 22
